# From PubChem BioAssay
# The list is not random: actives were taken first. Their share in the collection is about 2.3%.
# pAkt inh: inhibitors of Akt phosphorylation | Neuro2A IGF-stimulated pAkt S473 HTRF, 20 min; active compounds read low | activity change, % for hits at 50 µM | 360,000 compounds, 0.32% hits; in the data active = activity change below about -80%; inconclusive = mostly about -51% to -80%
#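 Neuro2A cells (4,500/well, DMEM with 0.5% FBS) were treated with compound at a single 50 µM final concentration, stimulated with 6 nM IGF for 20 min at 37 °C, and lysed. Phospho-Akt Ser473 was read by HTRF as 665/615 ratio ×10^4.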
# aSyn rescue: alpha-synuclein toxicity inhibition in yeast; Yeast expressing alpha-synuclein, growth rescue, BacTiter-Glo, 24 h; Potency, µM (highest dose often 46.1 µM), actives largely listed as activators; 370,000 compounds, 0.14% hits; AID 652106; also: nearly all actives have a fitted effect of over 65% in size
#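 Screening used galactose-induced yeast with toxic alpha-synuclein levels, exposed to compound for 24 hr at 30 deg C. Cell growth, read with BacTiter-Glo luminescence, gave the measured signal.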
# Abeta rescue: restores growth of yeast expressing A-beta42 peptide. yeast expressing A-beta42, growth rescue, OD600, 48 h; response scale: 0% DMSO, 100% iron-clioquinol control. Potency, µM (highest dose often 46.1 µM), most hits filed as activators. 410,000 compounds, 0.063% hits; also: nearly all actives have a fitted effect of over 55% in size
#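 Yeast growth medium received pinned compounds, then yeast cells expressing toxic A-beta were added; plates incubated at 30 C for 48 hr. Growth read as absorbance at 600 nm, normalized to DMSO and equimolar FeCl3 plus clioquinol controls.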
# TDP43 rescue: inhibitors of TDP-43 toxicity in yeast. Potency, µM (titrated, usually from 46.1 µM), usual class: activators. 410,000 compounds, 1.8% hits. TDP-43 expressing yeast growth rescue, BacTiter-Glo, 24 h; also: nearly all actives have a fitted effect of over 50% in size
#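 Yeast cells expressing TDP-43 under galactose induction are exposed to compounds for 24 hr at 30 deg C. BacTiter-Glo luminescence measures growth, so protective compounds score as activators.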
# FUS yeast rescue: suppressors of FUS proteinopathy in yeast; Potency, µM (titrated, usually from 76.6 µM), most hits filed as activators; AID 1347120; 390,000 compounds, 0.24% hits; S. cerevisiae FUS-expressing, growth rescue, OD600, 24 h; also: nearly all actives have a fitted effect of over 55% in size
#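 Cultures pregrown in 2.5% raffinose medium are shifted to minimal medium containing 2% galactose to express toxic FUS. Compounds are tested at several concentrations. After 24hr at 30C, growth is quantified at 600 nm absorbance.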
# Hits are given with their value; 0 = inactive; ? = inconclusive; - = not tested or not shown; [ ] = dose if it differs, or a comment. Unless noted, calls follow the shape of the dose curve; as a rule, active = well fitted curve in the direction sought with a large enough effect; inconclusive = small, poorly fitted or top-dose-only effect, or another doubt; inactive = no such curve, though single readings can be large; an effect the other way counts as inactive or inconclusive.
SMILES,pAkt inh,aSyn rescue,Abeta rescue,TDP43 rescue,FUS yeast rescue
COCCCNC(=S)N1CCN(c2nc(-c3ccc(F)cc3)cs2)CC1,0,0,?,22.4µM,?
O=c1[nH]c(=S)[nH]c2c1C(c1ccccc1)OC(C1CCCCC1)C2 (configuration not stated),0,0,0,0,0
C/C=C/C1=CC(=O)C[C@H](c2ccc(Cl)cc2)C1,0,0,0,12.6µM,0
CCCN(CCC)C(=O)CSc1nnc2cc(C)c3ccccc3n12,-,-,0,0,0
CC1CCN(C(=O)CSc2ccc(-c3ccccc3)nn2)CC1,0,0,0,18µM,0
COc1ccc(N2C(=O)C(CC(=O)Nc3ccc(F)cc3)N(Cc3ccc4c(c3)OCO4)C2=O)cc1 (configuration not stated),-,-,0,0,0
Cc1cc(F)ccc1S(=O)(=O)Nc1ccccc1C(=O)N1CCCC1,0,4.5µM,0,0,0
c1ccc2nc(N3CCN(Cc4ccc5c(c4)OCO5)CC3)cnc2c1,0,0,0,0,0
CC(=O)Nc1cc2c(cc1[N+](=O)[O-])-c1ccccc1C2=NO,0,0,0,0,-
CC(C)C[C@@H](CN1CCC[C@@H]1CN1C(=S)NC[C@@H]1Cc1ccc(O)cc1)N1C[C@H](Cc2ccc(O)cc2)N(CCc2ccccc2)C1=S,0,0,0,0,35.5µM
CN(Cc1ccccc1)c1ccc(C(=O)O)cc1[N+](=O)[O-],0,0,0,16µM,0
CC(=O)N(Cc1cccnc1)c1nc2c(C)c(C)ccc2s1,-,-,0,?,0
Cc1cccc(N=C2NN=C(c3ccc4c(c3)OCCO4)CS2)c1,0,0,0,0,?
COc1ccc(NC(=O)c2ccc(OC(=S)N(C)c3ccc(OC)cc3)cc2)cc1,0,0,0,0,0
Cn1c(SCC(=O)Nc2ccc(Cl)cc2F)nnc1-c1ccco1,0,2.8µM,0,0,0
O=C(COC(=O)c1cccnc1Cl)c1cccc(Cl)c1,-,-,0,11.2µM,0
COc1ccccc1Nc1nc(Cl)nc(NC(C)(C)C)n1,0,0,0,22.4µM,0
CC(C)c1ccc(C2NC(C(=O)O)CS2)cc1 (configuration not stated),-105%,?,0,0,0
CN=c1scc(-c2cccs2)n1/N=C/c1ccc(O)c(O)c1O,0,0,0,0[0.397 µM],32µM
Cc1ccc(-c2noc(-c3ccccc3NC(=O)C3CC(=O)N(c4ccc(C)cc4)C3)n2)cc1 (configuration not stated),-,-,0,0[9.22 µM],0
CC(C)Oc1ccc(S(=O)(=O)N2CCCCC2)cc1NC(=O)C1=COCCO1,0,0,0,0,0
O=C(COc1ccccc1)Nc1nnc(-c2ccccc2)o1,0,20µM,?,?,0
CCCCn1c(SCC(=O)c2ccc(O)c(O)c2)nc2ccsc2c1=O,0,0,0,20µM,-
COc1ccc2c(c1)C1=NN(/C(C)=C/C(C)=O)C(c3ccc(F)cc3)C1CC2 (configuration not stated),0,0,0,22µM,-
Cc1nc(NCc2ccccn2)c2c3c(sc2n1)CCCC3,0,0,0,0,0
SMILES,pAkt inh,aSyn rescue,Abeta rescue,TDP43 rescue,FUS yeast rescue
O=C(CCn1c(=O)c2cccn2c2ccc(F)cc21)NCCc1ccc(Cl)cc1,-,-,0,0,0
COc1ccc([C@H]2CC(=O)C=C(c3cc(C)ccc3F)C2)cc1,0,?,?,20µM,?
Cc1cccc(Nc2nc(N)c([N+](=O)[O-])c(NCc3ccco3)n2)c1,0,0,0,14µM,?
COc1cccc(CNC(=O)C(=O)NCC(c2ccco2)S(=O)(=O)c2ccccc2)c1 (configuration not stated),-,-,0,0,0
COc1ccc(NC(=O)Cn2c(=O)n(-c3ccc(Cl)cc3)c(=O)c3c(C)c(C(=O)N(C)C)sc32)cc1Cl,-,-,0,0,0
COC(=O)c1ccn(CSc2cc(Cl)ccc2Cl)n1,0,0,0,13µM,0
O=C1CCCc2ccc3ccccc3c21,0,0,0,0,0
Clc1nc(Nc2ccccc2)nc(Nc2ccccc2)n1,0,0,0,0,0
